Compound activity: PubChem, ICCB-Longwood Screening Facility, Harvard Medical School
The list is not random: actives were taken first. Their share in the collection is about 1.4%.
Mtb MbtI inh = MbtI salicylate synthase inhibitors, primary screen, biochemical, fluorescence intensity | inhibition, % (no concentration beside the values) | hit rate 0.89% among 100,000 | purified MbtI enzyme, fluorescence intensity read-out | P9WFX0; in the data active = inhibition mostly above about 56%, no sharp cut-off; inactive = mostly below about 77%
Target sequence (P9WFX0 whole entry, looked up): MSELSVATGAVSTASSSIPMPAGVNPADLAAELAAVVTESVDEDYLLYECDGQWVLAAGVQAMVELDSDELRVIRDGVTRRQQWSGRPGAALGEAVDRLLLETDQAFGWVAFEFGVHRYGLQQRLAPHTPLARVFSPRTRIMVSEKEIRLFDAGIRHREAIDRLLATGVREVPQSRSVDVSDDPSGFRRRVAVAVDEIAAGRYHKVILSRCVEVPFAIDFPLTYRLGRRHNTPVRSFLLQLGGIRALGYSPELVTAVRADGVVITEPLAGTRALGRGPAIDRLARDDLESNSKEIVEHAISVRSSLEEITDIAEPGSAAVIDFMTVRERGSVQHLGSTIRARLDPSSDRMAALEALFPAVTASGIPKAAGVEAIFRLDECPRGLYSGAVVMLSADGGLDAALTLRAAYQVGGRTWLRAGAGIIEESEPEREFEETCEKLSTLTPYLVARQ
Mtb MenB inh = M. tuberculosis MenB inhibitors, primary screen, biochemical, absorbance | inhibition, % (concentration not given with the values) | MenB enzyme assay, absorbance read-out | AID 540299, 2011 | hit rate 0.43% among 100,000 | 1,4-dihydroxy-2-naphthoyl-CoA synthase (Mycobacterium tuberculosis (strain ATCC 25618 / …; in the data active = inhibition above about 21%, passing the limit was not always enough
AID504770 = growth inhibition of E. coli YBA685, primary screen, V. cholerae RctB inhibitors. E. coli YBA685 rctB-dependent plasmid, OD600 growth, 3 h; hits give low values. z-score (no concentration beside the values). hit rate 0.27% among 130,000. AID 504770, 2011; in the data active = z-score below about -2, passing the limit was not always enough
PV pol inh = poliovirus RdRp elongation inhibitors, primary screen, biochemical, fluorescence polarization, total intensity | poliovirus polymerase elongation; hits give low values | % elongation, % (compound at 16.7 µg/mL) | hit rate 0.66% among 150,000 | AID 588519, 2011; in the data active = % elongation below about 90%
* marks the source's active call; other numbers are inactive results; . = not tested or not shown; ! = not confirmed by another sample.

SMILES	Mtb MbtI inh	Mtb MenB inh	AID504770	PV pol inh
Cc1ccc(-n2nc3c(N4CCCC(C(=O)N5CCc6ccccc65)C4)nnc(C)c3c2C)cc1 (configuration not stated)	-14	7	0.2	105
Cn1c(C(C#N)C(=O)c2cccc(S(=O)(=O)N3CCc4ccccc43)c2)nc2ccccc21 (configuration not stated)	17	-12	0.2	101
O=C(/C=c1\[nH]c(=O)/c(=C\c2ccsc2)s1)c1ccco1	98*	-195	-0.15	143
c1ccc(Nc2nc3c(ccc4ccccc43)s2)cc1	.	-19	-0.55	83*
O=C(CSc1nc2ccccc2c(=O)[nH]1)c1ccc(-c2ccccc2)cc1	1	0	0.45	104
O=C(Cn1c(=O)n(CCCS(=O)(=O)C2CCCCC2)c(=O)c2ccccc21)Nc1ccc(F)cc1	5	1	1.4	100
NC(=S)c1sccc1CS(=O)c1ccc(Cl)cc1 (configuration not stated)	59*	2	-0.7	107
Cc1nc(CSc2nnc(Cc3cccc4ccccc34)n2N)cs1	57*	-28	-3.8	100
S=c1[nH]nc2ccccn12	92*!	3	-0.95	100
CCOc1ccccc1C(=O)Nc1ccccc1	-6	-9	-0.9	102
C=CCn1c(SC)nc2c1c(=O)[nH]c(=O)n2C	96*	-28	0.55	99
Cc1ccc(N2C(=O)C3SC(N)=C(C#N)C(c4ccco4)C3C2=O)cc1 (configuration not stated)	9	-15	-1.1	104
O=c1[nH]ccn(Cc2ccc(Cl)cc2)c1=O	8	-4	-1.6	101
COC(=O)c1ccc(-c2ccco2)n1Cc1ccccc1	4	-3	-1.3	102
O=C(O)Cn1c2ccccc2c2n[nH]c(=S)nc21	90*	-22	1.3	101
CCCN(Cc1nnc(-c2ccco2)o1)C(=O)c1cccnc1SCc1c(C)noc1C	-13	-28	0.55	89*
O=c1[nH]cnc2ccc(Br)cc12	-11	-39	-0.65	98
CCOC(=O)C1(CCSC)NC(c2cccs2)C2C(=O)N(CC)C(=O)C21 (configuration not stated)	-6	-30	-0.6	102
CCOC(=O)CSc1nc(-c2ccccc2)ns1	52*	-2	-0.05	93
O=C(COC(=O)c1ccc(Oc2ccccc2)cc1)Nc1ncccn1	17	-38	-0.85	99
CC1CCc2cc(F)cc3c(=O)c(C(=O)O)cn1c23 (configuration not stated)	-1	-5	-3.4*	100
O=C(CSc1nnc(-c2cccs2)o1)N1c2ccccc2CCc2ccccc21	27	12	-0.05	98
CCS(=O)c1ccccc1C(=O)NCc1ccc(F)cc1 (configuration not stated)	86*	4	0	99
CCOC(=O)C(C#N)=c1sc(=C(C#N)C(=O)OCC)s1	76*	-19	0.55	88*
N#CC1(C#N)C(c2ccccc2Cl)C(C(=O)C2CC2)N2C=CC=CC21 (configuration not stated)	11	-2	1.4	122
SMILES	Mtb MbtI inh	Mtb MenB inh	AID504770	PV pol inh
Cc1ccc(NC(=S)C(C#N)C(N)=O)cc1Cl (configuration not stated)	74*	-1	-0.6	102
CC(C)C(=O)Nc1ccc2nc(SCC(=O)N3CCc4ccccc43)sc2c1	.	.	.	83*
Cc1n[nH]c(=S)n1/N=C\c1ccco1	36	8	-0.65	90*
CCC(=O)c1cc(Cl)ccc1O	-3	-3	-0.2	103
COc1cc(Cc2cnc(N)nc2N)cc(OC)c1OC	-5	-12	-3.1*	100
CCOC(=O)c1ccc(N=C=S)cc1	9	8	-2.2*	95
NCCS	51*	0	-0.05	102
COc1ccc(N=C2C(=O)Nc3ccc(Br)cc32)cc1	0	-3	-0.95	98
CS(=O)(=O)c1nc2ccccc2s1	.	7	0.35	89*
CC1=C(C)C(=O)C(NCC2CCCO2)=CC1=O (configuration not stated)	20	-119	-0.35	70*
CCn1c(COc2cccc(C)c2)nnc1SCC(=O)NC(C)(C)C	12	41*	2.5	103
Oc1c(C(c2ccc(C(F)(F)F)cc2)N2CCOCC2)ccc2cccnc12 (configuration not stated)	64*	-80	0	111
O=C(COc1ccc(Cl)cc1)OCc1ccc(Br)cc1	-9	.	0.9	99
Clc1nc2ccc3nsnc3c2nc1Cl	88	11	-0.05	42*
O=S(=O)(Nc1ncccn1)c1ccccc1	-8	0	-0.6	101
Cc1cnc2c(c1)N1CCC2CC1	2	39*	2.1	102
Oc1ccc(Cl)cc1-c1csnn1	9	2	-2.2*	100
NC(=O)COC(=O)c1cc(Cl)cc(Cl)c1	-7	.	-0.2	100
Cc1cc(C)cc(NC(=O)c2sc3nc(-c4cc5ccccc5oc4=O)[nH]c(=O)c3c2C)c1	.	.	.	105
O=S(=O)(c1ccc2nnn(OCc3cccc(F)c3)c2c1)N1CCCCC1	8	-28	-0.5	105
Cc1ccc2nc(C(C)O)[nH]c2c1 (configuration not stated)	-5	-2	0.75	97
CCOc1ccc(NC2=CC(=O)CCC2)cc1	-11	3	-1	101
CC(C)(C)OC(=O)N1CCN(C2CC(=O)N(c3ccccc3)C2=O)CC1 (configuration not stated)	5	-3	0.6	103
O=S1(=O)CCC(NC(=S)SCCOc2ccccc2)C1 (configuration not stated)	.	.	-3*	.
COc1ccc(C2C(C#N)=C(N)SC3C(=O)N(c4ccc(Br)cc4)C(=O)C32)cc1 (configuration not stated)	.	-8	0.25	77*
SMILES	Mtb MbtI inh	Mtb MenB inh	AID504770	PV pol inh
COc1cccc(C2=C(C(C)=O)Sc3nncn3N2C(C)=O)c1	.	.	.	87*
CCCNS(=O)(=O)c1nc2nc(C)cc(C)n2n1	.	-8	-0.6	106
Cc1cc(C(=O)O)no1	3	32*	0.05	101
CCS(=O)(=O)N1CCN(S(=O)(=O)c2ccc(C)cc2)CC1	-18	-14	-0.25	100
Cc1c(Cl)cccc1N1CC(C)(C)C1=O	.	.	-0.4	.
Cc1ccc(/C=C2/CC(C)C/C(=C\c3ccc(C)o3)C2=O)o1 (configuration not stated)	92*	-48	1.9	120
CC1=C(C)NC(=S)SC1	97*	-20	1.6	99
O=C(c1ccco1)N1CCN(C(=O)c2ccco2)CC1	-6	-36	2.2	104
N#Cc1c(Nc2ccccc2Cl)s[nH]c1=O	67	-14	-1.6	102
Cc1ccc(Nc2nnc(SCc3nc4sc(C(=O)O)c(C)c4c(=O)[nH]3)s2)cc1C	3	-15	-0.35	81*
CC(C)C(=O)Nc1ccc(Cl)c(C(=O)c2ccccc2)c1	.	.	-0.75	.
C=CCc1cccc(C=Nc2ccc(Br)cc2)c1O	.	.	-1.4	.
S=c1nc(-c2cccs2)[nH][nH]1	123	-58	-0.25	69*
